What follows are targets tested with C#CCNC(=O)CCSSCCC(=O)NCCc1ccc(C=O)c(C=O)c1 (assay: lysine labeling ratio R10:1 (500 µM / 50 µM probe), SILAC-ABPP in living cells; higher = lower intrinsic lysine reactivity toward the probe, active = 2 or less). Conditions: HeLa; probe concentrations 500 vs 50 µM.
Summary of the method: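 The two probe levels, 50 µM and 500 µM, of an alkyne-tagged, disulfide-linked lysine probe were applied to living light and heavy SILAC HeLa cells in PBS at room temperature, and the labels were run in both forward and reverse orientation. Mixed lysates underwent biotin-azide click chemistry, trypsin digestion, neutravidin capture, DTT release and alkylation before LC-MS/MS on a TIMS-TOF Pro. R is the filtered median high-probe/low-probe MS1 peptide ratio for each lysine, summarised as the median over forward and reverse replicates. Nothing above 20 is reported; such values are set to 20.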

UniProt P69905, sequence (P69905 whole entry): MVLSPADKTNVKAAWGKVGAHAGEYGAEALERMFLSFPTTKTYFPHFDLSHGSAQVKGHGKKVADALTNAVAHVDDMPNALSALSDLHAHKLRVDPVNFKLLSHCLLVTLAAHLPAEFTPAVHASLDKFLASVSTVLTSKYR
UniProt P11717, sequence (P11717 whole entry): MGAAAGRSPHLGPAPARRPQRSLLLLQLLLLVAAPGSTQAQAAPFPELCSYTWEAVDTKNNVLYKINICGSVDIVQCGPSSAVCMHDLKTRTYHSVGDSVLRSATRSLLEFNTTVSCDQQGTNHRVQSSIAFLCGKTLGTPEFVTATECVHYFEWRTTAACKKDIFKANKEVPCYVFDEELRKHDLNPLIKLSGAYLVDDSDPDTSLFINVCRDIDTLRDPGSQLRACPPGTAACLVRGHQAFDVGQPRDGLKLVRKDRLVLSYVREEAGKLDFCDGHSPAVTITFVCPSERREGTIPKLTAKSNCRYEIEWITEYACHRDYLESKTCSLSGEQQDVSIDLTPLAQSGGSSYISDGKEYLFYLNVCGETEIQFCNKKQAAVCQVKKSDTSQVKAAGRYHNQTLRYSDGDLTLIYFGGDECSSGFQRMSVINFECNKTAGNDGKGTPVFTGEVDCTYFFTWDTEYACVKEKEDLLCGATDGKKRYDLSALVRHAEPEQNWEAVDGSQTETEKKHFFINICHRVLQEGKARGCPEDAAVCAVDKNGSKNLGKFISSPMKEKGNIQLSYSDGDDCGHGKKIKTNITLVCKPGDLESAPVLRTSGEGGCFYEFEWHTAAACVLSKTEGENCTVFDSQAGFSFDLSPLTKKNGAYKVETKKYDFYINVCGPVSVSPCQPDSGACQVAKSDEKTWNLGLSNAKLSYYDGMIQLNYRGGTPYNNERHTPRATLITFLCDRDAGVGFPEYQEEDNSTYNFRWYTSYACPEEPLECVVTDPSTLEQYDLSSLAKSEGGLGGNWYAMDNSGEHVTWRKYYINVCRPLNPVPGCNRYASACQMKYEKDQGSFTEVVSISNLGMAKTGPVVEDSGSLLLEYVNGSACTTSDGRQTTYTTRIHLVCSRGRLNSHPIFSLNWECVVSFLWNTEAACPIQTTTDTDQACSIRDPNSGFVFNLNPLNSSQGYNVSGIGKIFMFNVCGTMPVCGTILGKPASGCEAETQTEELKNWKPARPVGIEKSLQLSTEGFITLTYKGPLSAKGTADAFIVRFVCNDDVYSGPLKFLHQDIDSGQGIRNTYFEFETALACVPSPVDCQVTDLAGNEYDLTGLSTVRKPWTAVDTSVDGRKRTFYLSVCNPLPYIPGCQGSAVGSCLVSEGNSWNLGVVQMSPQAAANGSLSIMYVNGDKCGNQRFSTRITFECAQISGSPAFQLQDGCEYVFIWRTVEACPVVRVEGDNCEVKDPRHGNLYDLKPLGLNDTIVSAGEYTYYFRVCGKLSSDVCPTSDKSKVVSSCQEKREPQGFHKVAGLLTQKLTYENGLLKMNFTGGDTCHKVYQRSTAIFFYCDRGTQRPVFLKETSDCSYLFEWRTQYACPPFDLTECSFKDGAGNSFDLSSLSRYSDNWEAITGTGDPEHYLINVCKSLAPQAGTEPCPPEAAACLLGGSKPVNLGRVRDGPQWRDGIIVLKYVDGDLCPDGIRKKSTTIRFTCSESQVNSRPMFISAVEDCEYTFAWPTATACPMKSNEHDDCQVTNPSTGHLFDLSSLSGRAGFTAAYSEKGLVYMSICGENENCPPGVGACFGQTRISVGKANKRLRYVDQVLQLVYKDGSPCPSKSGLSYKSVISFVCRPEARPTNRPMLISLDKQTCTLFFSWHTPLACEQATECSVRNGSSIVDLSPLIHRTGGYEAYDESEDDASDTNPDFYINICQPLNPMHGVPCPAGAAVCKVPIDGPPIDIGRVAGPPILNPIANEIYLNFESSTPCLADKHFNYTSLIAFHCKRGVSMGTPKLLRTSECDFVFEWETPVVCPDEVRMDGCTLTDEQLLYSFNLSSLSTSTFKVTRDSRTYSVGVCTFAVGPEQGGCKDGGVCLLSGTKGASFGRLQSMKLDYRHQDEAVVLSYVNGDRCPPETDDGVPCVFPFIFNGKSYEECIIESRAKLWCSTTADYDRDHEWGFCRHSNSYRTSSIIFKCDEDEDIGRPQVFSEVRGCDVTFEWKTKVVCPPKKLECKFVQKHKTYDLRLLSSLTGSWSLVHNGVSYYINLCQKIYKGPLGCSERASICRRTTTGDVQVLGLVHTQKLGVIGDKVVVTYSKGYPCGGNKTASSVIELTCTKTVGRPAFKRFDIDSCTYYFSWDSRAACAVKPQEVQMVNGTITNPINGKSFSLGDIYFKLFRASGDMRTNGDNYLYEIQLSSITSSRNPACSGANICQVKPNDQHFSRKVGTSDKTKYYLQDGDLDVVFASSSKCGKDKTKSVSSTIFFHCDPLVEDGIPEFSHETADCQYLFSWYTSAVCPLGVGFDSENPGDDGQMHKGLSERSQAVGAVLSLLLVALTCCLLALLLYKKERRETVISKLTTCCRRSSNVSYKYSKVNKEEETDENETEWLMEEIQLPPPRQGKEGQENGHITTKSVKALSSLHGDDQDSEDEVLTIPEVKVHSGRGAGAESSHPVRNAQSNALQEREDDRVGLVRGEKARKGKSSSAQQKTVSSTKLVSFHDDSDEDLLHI
UniProt P09543, sequence (P09543 whole entry): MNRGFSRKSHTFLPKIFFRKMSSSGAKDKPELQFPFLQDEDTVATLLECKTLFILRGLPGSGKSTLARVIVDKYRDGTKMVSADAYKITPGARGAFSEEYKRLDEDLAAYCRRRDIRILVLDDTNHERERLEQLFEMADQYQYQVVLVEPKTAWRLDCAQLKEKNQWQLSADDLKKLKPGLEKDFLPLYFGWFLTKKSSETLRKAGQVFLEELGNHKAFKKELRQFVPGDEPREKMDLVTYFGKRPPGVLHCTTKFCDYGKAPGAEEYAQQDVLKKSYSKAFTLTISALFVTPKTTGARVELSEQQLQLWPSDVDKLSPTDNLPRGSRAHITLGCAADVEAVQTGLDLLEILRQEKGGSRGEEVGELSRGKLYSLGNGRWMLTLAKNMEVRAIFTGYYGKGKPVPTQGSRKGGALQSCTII
UniProt P06756, sequence (P06756 whole entry): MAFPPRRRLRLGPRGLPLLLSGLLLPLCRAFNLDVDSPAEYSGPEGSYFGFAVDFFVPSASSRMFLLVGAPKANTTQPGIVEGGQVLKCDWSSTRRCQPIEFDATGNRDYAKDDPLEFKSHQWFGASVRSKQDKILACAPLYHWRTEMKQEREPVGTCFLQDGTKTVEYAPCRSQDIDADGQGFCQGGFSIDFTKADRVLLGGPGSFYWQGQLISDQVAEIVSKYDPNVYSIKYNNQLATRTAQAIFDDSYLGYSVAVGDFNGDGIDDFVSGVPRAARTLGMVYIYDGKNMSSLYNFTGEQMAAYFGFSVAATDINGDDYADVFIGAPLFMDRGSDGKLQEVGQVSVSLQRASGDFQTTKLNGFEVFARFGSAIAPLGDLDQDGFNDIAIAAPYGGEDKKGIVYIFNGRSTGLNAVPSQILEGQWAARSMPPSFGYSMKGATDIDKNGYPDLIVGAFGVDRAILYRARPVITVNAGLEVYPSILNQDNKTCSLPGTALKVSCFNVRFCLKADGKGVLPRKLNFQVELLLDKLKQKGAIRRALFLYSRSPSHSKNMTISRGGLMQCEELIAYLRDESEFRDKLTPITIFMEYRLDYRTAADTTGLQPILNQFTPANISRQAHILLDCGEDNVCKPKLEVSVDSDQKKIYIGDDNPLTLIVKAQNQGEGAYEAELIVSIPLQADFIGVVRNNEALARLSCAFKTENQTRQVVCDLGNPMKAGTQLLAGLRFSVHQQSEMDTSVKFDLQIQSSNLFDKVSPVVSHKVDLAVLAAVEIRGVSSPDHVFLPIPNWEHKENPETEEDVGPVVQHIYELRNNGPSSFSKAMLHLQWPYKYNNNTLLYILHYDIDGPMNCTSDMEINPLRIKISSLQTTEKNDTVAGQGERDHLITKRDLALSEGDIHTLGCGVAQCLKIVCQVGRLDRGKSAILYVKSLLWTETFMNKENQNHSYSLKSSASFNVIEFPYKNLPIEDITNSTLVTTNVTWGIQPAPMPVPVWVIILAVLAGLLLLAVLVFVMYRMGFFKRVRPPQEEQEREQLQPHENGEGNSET
UniProt Q9Y639, sequence (Q9Y639 whole entry): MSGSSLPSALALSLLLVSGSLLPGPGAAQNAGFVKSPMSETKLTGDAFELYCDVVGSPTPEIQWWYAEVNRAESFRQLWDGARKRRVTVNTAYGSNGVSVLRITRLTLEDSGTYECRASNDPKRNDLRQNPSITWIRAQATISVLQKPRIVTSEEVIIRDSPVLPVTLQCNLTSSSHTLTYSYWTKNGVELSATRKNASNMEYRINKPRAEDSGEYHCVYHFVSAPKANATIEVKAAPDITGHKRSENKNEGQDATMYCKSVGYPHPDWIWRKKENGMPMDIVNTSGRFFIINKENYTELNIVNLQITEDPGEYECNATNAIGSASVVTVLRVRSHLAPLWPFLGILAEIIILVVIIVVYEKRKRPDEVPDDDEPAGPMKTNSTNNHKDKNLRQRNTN
UniProt P09758, sequence (P09758 whole entry): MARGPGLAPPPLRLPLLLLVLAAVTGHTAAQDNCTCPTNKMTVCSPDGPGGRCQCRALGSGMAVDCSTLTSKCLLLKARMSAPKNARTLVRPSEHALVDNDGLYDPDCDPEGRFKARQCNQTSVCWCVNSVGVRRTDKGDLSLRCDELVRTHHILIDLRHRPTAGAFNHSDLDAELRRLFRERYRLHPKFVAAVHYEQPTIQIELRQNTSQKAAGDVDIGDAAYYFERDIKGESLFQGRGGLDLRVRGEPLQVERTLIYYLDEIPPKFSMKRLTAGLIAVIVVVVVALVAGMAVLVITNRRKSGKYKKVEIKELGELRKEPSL
UniProt P32119, sequence (P32119 whole entry): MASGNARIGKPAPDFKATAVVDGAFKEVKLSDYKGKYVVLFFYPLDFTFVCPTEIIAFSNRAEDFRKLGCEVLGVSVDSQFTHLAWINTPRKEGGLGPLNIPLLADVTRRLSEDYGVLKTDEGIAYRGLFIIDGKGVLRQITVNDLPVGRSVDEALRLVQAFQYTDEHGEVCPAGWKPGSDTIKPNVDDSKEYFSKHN

Lysine labeling ratio R10:1, inactive:
TKT (lysine site: K16) (UniProt P29401) 2.68
ANPEP (lysine site: K923) (UniProt P15144) 2.33
TMED9 (lysine site: K160) (UniProt Q9BVK6) 5.13
EPCAM (lysine site: K168) (UniProt P16422) 6.35
HSPD1 (lysine site: K523) (UniProt P10809) 5.04
PVR (lysine site: K90) (UniProt P15151) 3.33
RUVBL2 (lysine site: K427) (UniProt Q9Y230) 2.02
HBA1 (lysine site: K17) (UniProt P69905) 3.74
ANXA1 (lysine site: K287) (UniProt P04083) 2.78
IGSF3 (lysine site: K279) (UniProt O75054) 2.5
UniProt P25705 (lysine site: K261) 2.94
ASPH (lysine site: K110) (UniProt Q12797) 4.5
KRT18 (lysine site: K187) (UniProt P05783) 3.47
BST2 (lysine site: K126) (UniProt Q10589) 4.11
UniProt Q99623 (lysine site: K218) 2.79
IGF2R (lysine site: K808) (UniProt P11717) 5.23
NPTN (lysine site: K244) (UniProt Q9Y639) 8.84
CNP (lysine site: K197) (UniProt P09543) 2.88
UniProt P62701 (lysine site: K106) 2.28
HNRNPU (lysine site: K565) (UniProt Q00839) 3.39
UniProt P09758 (lysine site: K84) 5.29
ITGA1 (lysine site: K291) (UniProt P56199) 7.48
PRDX2 (lysine site: K196) (UniProt P32119) 2.99
ACTN4 (lysine site: K760) (UniProt O43707) 4.05
TNFRSF10B (lysine site: K72) (UniProt O14763) 3.31
FLNA (lysine site: K2607) (UniProt P21333) 6.14
L1CAM (lysine site: K301) (UniProt P32004) 4.21
UniProt P62805 (lysine site: K78) 8.41

Lysine labeling ratio R10:1, active:
NEGR1 (lysine site: K84) (UniProt Q7Z3B1) 1.36
MET (lysine site: K380) (UniProt P08581) 1.21
UniProt Q15149 (lysine site: K2182) 1.67
WASF2 (lysine site: K109) (UniProt Q9Y6W5) 1.24
PLXNA2 (lysine site: K542) (UniProt O75051) 1.9
ITGAV (lysine site: K360) (UniProt P06756) 1.23
TM9SF2 (lysine site: K328) (UniProt Q99805) 0.928
UniProt O15354 (lysine site: K405) 1.9
CCT7 (lysine site: K250) (UniProt Q99832) 1.57
RDX (lysine site: K520) (UniProt P35241) 1.76
LNPEP (lysine site: K624) (UniProt Q9UIQ6) 0.72
EGFR (lysine site: K489) (UniProt P00533) 1.31

Source: the supplement of paper PMC11001985
